Reference: the supplement of paper PMC9023506
Structures can show the parent of a compound that is named as a salt.

system: Danio rerio larvae (5 dpf); test: startle response to 20-s acoustic pulses, difference vs DMSO (percentage points (treated minus DMSO)); higher = more of the behaviour than the DMSO vehicle control; conditions: 10 µM; exposure time: 3 h pre-incubation + 3 h imaging
Procedure: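 5-dpf wild-type zebrafish larvae were imaged in 96-well plates. They were treated with 190 Tocris FDA-approved drugs at 10 µM (1 µl/ml DMSO) for 3 h before and 3 h during imaging at 28.5 °C, 48 larvae per drug. Automated image analysis gave % time moving and optomotor responses. Values are drug group mean minus DMSO vehicle mean (n=844), in percentage points, for 10 behaviours.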

Row | Structure (SMILES) | startle response to 20-s acoustic pulses
1 | CC(C)N(CCCCOCC(=O)NS(C)(=O)=O)c1cnc(-c2ccccc2)c(-c2ccccc2)n1 [Selexipag] | -1.31
2 | O=C(c1ccc(OCCN2CCCCC2)cc1)c1c(-c2ccc(O)cc2)sc2cc(O)ccc12 [Raloxifene hydrochloride] | 1.88
3 | CCCc1nc2c(C)cc(-c3nc4ccccc4n3C)cc2n1Cc1ccc(-c2ccccc2C(=O)O)cc1 [Telmisartan] | 3.69
4 | CC(C)C(=O)Nc1ccc([N+](=O)[O-])c(C(F)(F)F)c1 [Flutamide] | -5.19
5 | CC[C@H]1OC(=O)[C@H](C)[C@@H](O[C@H]2C[C@@](C)(OC)[C@@H](O)[C@H](C)O2)[C@H](C)[C@@H](O[C@@H]2O[C@H](C)C[C@H](N(C)C)[C@H]2O)[C@](C)(O)C[C@@H](C)CN(C)[C@H](C)[C@@H](O)[C@]1(C)O [Azithromycin] | 2.64
6 | N#C[C@@H]1C[C@@H]2C[C@@H]2N1C(=O)[C@@H](N)C12CC3CC(CC(O)(C3)C1)C2 [Saxagliptin hydrochloride] | 4.85
7 | CCOC(=O)[C@H](CCc1ccccc1)N[C@H]1CCc2ccccc2N(CC(=O)O)C1=O [Benazepril hydrochloride] | -1.74
8 | C[C@H](Cc1cc2c(c(C(N)=O)c1)N(CCCO)CC2)NCCOc1ccccc1OCC(F)(F)F [Silodosin] | 2.96
9 | CCCCNc1cc(C(=O)O)cc(S(N)(=O)=O)c1Oc1ccccc1 [Bumetanide] | 3.98
10 | Nc1cccc2c1CN(C1CCC(=O)NC1=O)C2=O (stereo not given) [Lenalidomide] | -5.01
11 | COCCc1ccc(OCC(O)CNC(C)C)cc1 (stereo not given) [Metoprolol tartrate] | 6.66
12 | O=C(O[C@@H]1C[C@@H]2C[C@H]3C[C@H](C1)N2CC3=O)c1c[nH]c2ccccc12 [Dolasetron mesylate] | 2.42
13 | Clc1ccccc1C(c1ccccc1)(c1ccccc1)n1ccnc1 [Clotrimazole] | 4.06
14 | Cc1cc(C2CCCCC2)n(O)c(=O)c1 [Ciclopirox] | -9.88
15 | CCCCC1=NC2(CCCC2)C(=O)N1Cc1ccc(-c2ccccc2-c2nnn[nH]2)cc1 [Irbesartan] | 1.39
16 | CC(c1cc2ccccc2s1)N(O)C(N)=O (stereo not given) [Zileuton] | -2.9
17 | CCCCCCCN(CC)CCCC(O)c1ccc(NS(C)(=O)=O)cc1 (stereo not given) [Ibutilide hemifumarate] | -3.17
18 | CCCCCCCCc1ccc(CCC(N)(CO)CO)cc1 | -1.81
19 | Cc1ccsc1C(=CCCN1CCC[C@@H](C(=O)O)C1)c1sccc1C [Tiagabine hydrochloride] | 5.98
20 | CCCCC(=O)N(Cc1ccc(-c2ccccc2-c2nnn[nH]2)cc1)[C@H](C(=O)O)C(C)C [Valsartan] | -0.147

Row | Structure (SMILES) | startle response to 20-s acoustic pulses
21 | CN(C)CCC[C@@]1(c2ccc(F)cc2)OCc2cc(C#N)ccc21 [Escitalopram oxalate] | -6.28
22 | CCOC(=O)N1CCC(=C2c3ccc(Cl)cc3CCc3cccnc32)CC1 [Loratidine] | 14.8
23 | CNS(=O)(=O)Cc1ccc2[nH]cc(CCN(C)C)c2c1 [Sumatriptan succinate] | 3.19
24 | OCCN1C[C@H](O)[C@@H](O)[C@H](O)[C@H]1CO [Miglitol] | -1.17
25 | COc1ccccc1Oc1c(NS(=O)(=O)c2ccc(C(C)(C)C)cc2)nc(-c2ncccn2)nc1OCCO [Bosentan] | 6.71
26 | NS(=O)(=O)Cc1noc2ccccc12 [Zonisamide] | 8.21
27 | CC(=O)Nc1ccc(O)cc1 [Acetaminophen] | -1.63
28 | CN(C)CCc1c[nH]c2ccc(Cn3cncn3)cc12 [Rizatriptan benzoate] | 4.29
29 | CC(C)Nc1cccnc1N1CCN(C(=O)c2cc3cc(NS(C)(=O)=O)ccc3[nH]2)CC1 [Delavirdine mesylate] | -4.51
30 | Cc1nc(-c2ccc(OCC(C)C)c(C#N)c2)sc1C(=O)O [Febuxostat] | 2.71
31 | Nc1ncn([C@H]2C[C@H](O)[C@@H](CO)O2)c(=O)n1 [Decitabine] | -0.522
32 | CC(C)c1nc(N(C)S(C)(=O)=O)nc(-c2ccc(F)cc2)c1/C=C/[C@@H](O)C[C@@H](O)CC(=O)O [Rosuvastatin calcium] | -3.11
33 | N#Cc1ccc2[nH]cc(CCCCN3CCN(c4ccc5oc(C(N)=O)cc5c4)CC3)c2c1 [Vilazodone hydrochloride] | -6.5
34 | COc1cc(Nc2c(C#N)cnc3cc(OCCCN4CCN(C)CC4)c(OC)cc23)c(Cl)cc1Cl [Bosutinib] | -0.606
35 | C[C@@H](O[C@H]1OCCN(Cc2n[nH]c(=O)[nH]2)[C@H]1c1ccc(F)cc1)c1cc(C(F)(F)F)cc(C(F)(F)F)c1 [Aprepitant] | -6.92
36 | COc1cc2ncnc(Nc3ccc(F)c(Cl)c3)c2cc1OCCCN1CCOCC1 [Iressa] | -2.19
37 | CC(C)OC(=O)C(C)(C)Oc1ccc(C(=O)c2ccc(Cl)cc2)cc1 [Fenofibrate] | -3.27
38 | CS(=O)(=O)CCNCc1ccc(-c2ccc3ncnc(Nc4ccc(OCc5cccc(F)c5)c(Cl)c4)c3c2)o1 [Lapatinib] | -0.481
39 | CCCCc1nc(Cl)c(CO)n1Cc1ccc(-c2ccccc2-c2nnn[nH]2)cc1 [Losartan potassium] | -0.252
40 | Nc1nc(Cl)nc2c1ncn2[C@@H]1O[C@H](CO)[C@@H](O)[C@@H]1F [Clofarabine] | 5.05
